Luc counter: Kinase-Glo luciferase inhibition (counter-screen); Q27757; Kinase-Glo luciferase, ATP luminescence, 8 min; Potency, µM (doses to about 38.3 µM), for inactives: at the highest dose activity change, negative = inhibition, usual class: inhibitors; actives 0.28% (n = 200,000); active = well fitted inhibition curve with a large enough effect; inconclusive = small, poorly fitted or top-dose-only effect; note: potency is the fitted concentration of half-maximal effect; nearly all actives have a fitted effect of over 60% in size
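Compound is pinned into ATP-containing buffer (10 uM ATP, imidazole pH 7.2, 7 mM MgCl2). Kinase-Glo luciferase reagent is then added. Light output is recorded following an 8-min room-temperature incubation.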
PNC inhibitor: blocks assembly of the perinucleolar compartment; PC3M PTB-GFP, PNC prevalence imaging, 16 h; stronger effect = lower value; activity change (PNC), negative = inhibition, % at 10 µM; actives 3.1% (n = 140,000);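 active = readout at or below -70, meaning at least 70% loss of cells showing the perinucleolar compartment, a nuclear body marking cancer cells; inconclusive = readout between -30 and a set limit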;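 note: plate controls were DMSO wells for no effect and camptothecin positive control wells for full effect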
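Read-out is percentage of cells bearing a perinucleolar compartment, from automated 20x imaging of fixed, Hoechst-stained PC3M PTB-GFP cells. Cells were seeded 4 h, then exposed 16 h to compound (23 nl of library stock) in duplicate plates.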
IMPase cell inh: cell-permeable inhibitors of inositol monophosphatase (IMPase) | P97697 | 120,000 tested, under 10 active | CHO-M1 cells, IP1 accumulation, HTRF TR-FRET ratio | inhibition (IP1 accumulation), % at 46.1 µM | AID 901; active = well fitted curve in the direction sought with a large enough effect in the signal ratio, not every such curve was filed as active; inconclusive = small, poorly fitted or top-dose-only effect, or a change in a side signal; inactive = no such curve, though single readings can be large or run the other way; the % refers to the signal ratio;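 note: cells stimulated with carbachol in lithium chloride buffer; plate controls were DMSO basal wells for no effect and reference inhibitor wells for full effect; higher means more IMPase inhibition seen as more IP1 and lower FRET ratio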
Target sequence (P97697 whole entry, looked up): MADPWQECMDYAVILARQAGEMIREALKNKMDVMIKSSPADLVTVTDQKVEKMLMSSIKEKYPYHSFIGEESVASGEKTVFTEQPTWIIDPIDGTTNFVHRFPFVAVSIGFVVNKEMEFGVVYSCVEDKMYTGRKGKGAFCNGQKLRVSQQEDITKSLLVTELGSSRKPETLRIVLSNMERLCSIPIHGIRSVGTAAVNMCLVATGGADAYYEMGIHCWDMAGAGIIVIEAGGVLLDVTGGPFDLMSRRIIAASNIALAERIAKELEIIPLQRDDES
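Measured: the HTRF emission ratio (665/620 nm) plus the 620 nm donor channel, each fitted to the Hill equation to give AC50. Cells were CHO-M1 given compounds up to 46 uM and a 30 min carbachol stimulation at 37C.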
LMNA splice mod: changes lamin A minigene splicing in HeLa cells; HeLa LMNA splicing GFP/RFP minigene ratio, 48 h; Potency, µM (series often up to 46.1 µM), without a hit: top-dose ratio change, negative = inhibition, hits mostly inhibitors; actives 0.01% (n = 200,000); AID 1487; active = well fitted inhibition curve with a large enough effect in the signal ratio, with a control signal flat, not every such curve was filed as active; inconclusive = small, poorly fitted or top-dose-only effect, or effect the other way, or a change in a side signal; the % refers to the signal ratio; note: potency is the fitted concentration of half-maximal effect
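S3 HeLa stable clones carrying a lamin A-EGFP splicing minigene plus DsRed2 were seeded at 600 cells/well in Opti-MEM with 2% FBS, pin-dosed and incubated 48 h at 37°C. Acumen cytometry (488 nm) gave the GFP/RFP total-intensity ratio.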
HPGD inh: blocks human HPGD enzyme activity | P15428 | purified HPGD, NADH fluorescence kinetic, PGE2 substrate | Potency, µM, for inactives: at the highest dose activity change, negative = inhibition, hits mostly inhibitors | actives 4.3% (n = 150,000); note: potency is the fitted concentration of half-maximal effect
Target sequence (P15428 whole entry, looked up): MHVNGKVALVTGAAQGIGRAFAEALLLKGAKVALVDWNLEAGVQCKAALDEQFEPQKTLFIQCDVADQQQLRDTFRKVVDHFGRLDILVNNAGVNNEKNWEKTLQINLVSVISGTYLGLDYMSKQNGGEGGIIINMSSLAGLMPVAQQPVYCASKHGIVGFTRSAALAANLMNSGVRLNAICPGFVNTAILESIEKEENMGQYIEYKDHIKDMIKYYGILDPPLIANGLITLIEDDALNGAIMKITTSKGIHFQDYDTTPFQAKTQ
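20 nM HPGD preincubated 15 min at room temperature with compound in 50 mM Tris-HCl pH 8, 0.01% Tween 20. Started with 1 mM NAD+ and 30 uM prostaglandin E2; NADH fluorescence (360/450 nm) read 5 times over 30-s intervals, last minus first.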
ALDH1A1 block: blocks purified human ALDH1A1 activity. P00352. Purified ALDH1A1, NADH fluorescence, propionaldehyde substrate. Potency, µM (series often up to 75.3 µM), for the others: at the top dose activity, negative = inhibition, usual class: inhibitors. actives 7.3% (n = 220,000);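 note: potency is the fitted concentration of half-maximal effect; plate controls were no enzyme wells and a reference inhibitor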
Starred values were filed as active, the others as inactive; ? = inconclusive; / = no result shown; [ ] = remark or other dose. Rows were chosen to be rich in hits. Some 10% of all compounds tested hit in one or more screens of this group. Unless noted, calls come from the whole dose curve; as a rule, active = well fitted inhibition curve with a large enough effect (not every such curve was filed as active); inconclusive = small, poorly fitted or top-dose-only effect, or another doubt; inactive = no such curve, though single readings can be large or run the other way. Unless noted, % is set by controls: 0 for no effect and ±100 for the full control effect.

SMILES | Luc counter | PNC inhibitor | IMPase cell inh | LMNA splice mod | HPGD inh | ALDH1A1 block
COc1ccc(S(=O)(=O)N2CCOCC2)cc1NC(=O)COC(=O)C1COc2ccccc2O1 (stereo not given) | -0.8% | -92.3* | / | -3.3% | -4.2% | 11.9%
O=C(CSc1nnc(-c2c[nH]c3ccccc23)o1)N1CCCCC1 | -1.4% | -29.9 | 1.7 | ? | 28.2µM* | ?
N=C1S/C(=C\c2ccccc2F)C(=O)N1c1ccc(F)cc1 | 1.9% | 10.8 | 0.4 | -7.7% | -13.1% | 5.2%
CO[C@@H]1COC(=O)C/C=C\[C@H](C)COC(=O)[C@H](C)NC(=O)C/C=C\[C@H]1C | / | / | / | / | / | 10.9%[13.5 µM]
O=C(NC(=S)Nc1ccc(N2CCCC2)cc1)c1ccccc1[N+](=O)[O-] | 2.9% | -83.0* | / | ? | -11.4% | ?
COc1ccc(CSC(=N)N)cc1[N+](=O)[O-] | -2.4% | ? | -6.1 | ? | -1.2% | 28.2µM*
COC(=O)c1c(NC(=S)Nc2ccc(CC(=O)O)cc2)sc(C)c1C | -0.2% | -3.0 | / | 8.6% | -26.2% | 25.1µM*
C[C@H]1[C@H](C)CC[C@]2(C(=O)O)CC[C@]3(C)C(=CC[C@H]4[C@]3(C)C[C@@H](O)C3[C@](C)(CO)[C@H](O)[C@@H](O)C[C@]34C)[C@H]12 (stereo not given in full) | -6.2%[7.66 µM] | / | / | / | -2.8% | -10.2%[13.5 µM]
CC(=O)[C@@]1(N=Nc2ccc(S(N)(=O)=O)cc2)CCOC1=O | -0.2%[7.66 µM] | / | / | / | -8.7% | ?
Cc1ccc(CCNC(=O)C23C[C@H]4C[C@@H](C2)CC(n2nnc(C)n2)(C4)C3)cc1 | 2.9% | / | / | -6.9%[46 µM] | / | 5.1%
Cc1nn(-c2ccccc2)c2sc(C(=O)N(CC(=O)NC(C)(C)C)Cc3ccco3)cc12 | 2.3% | ? | 9.3 | -22.3% | -28.0% | 25.1µM*
CC(C)(C)NC(=O)CSc1nnc(NC(=O)CCn2cnc3ccccc3c2=O)s1 | 4.4% | -122.4* | -2.0 | 9.8% | -18.1% | 14.7%
O=C(OCC(=O)N1CCc2ccccc21)c1ccccc1 | -5.3% | -5.6 | 0.3 | -10.3% | -10.0% | 2.5%
CCCCc1cc(=O)oc2cc(C)cc(O)c12 | -0.2% | 62.1 | 5.1 | 7.4% | -12.0% | 8.91µM*
CC(=O)[C@H]1CC[C@@H]2[C@]1(C)CC=C1[C@@]23C=C[C@]2(C[C@H](O)CC[C@@]12C)[C@H](C(=O)O)[C@@H]3C(=O)O | 0.6%[7.66 µM] | / | / | / | -5.9% | 0.0%[13.5 µM]
CCC(CC)C(=O)N1CCc2cc(OC)c(OC)cc2C1COc1ccccc1OC (stereo not given) | / | / | / | -8.0%[46 µM] | / | /
S=c1[nH]nc(-c2ccccn2)n1/N=C/c1cccs1 | -0.8% | -22.2 | / | -4.4% | -19.1% | 2.5%
COC(=O)[C@@H]1[C@@H](C)N(CCc2cc(OC)c(OC)c(OC)c2)C(=O)N[C@H]1c1ccccc1 | -3.9%[7.66 µM] | / | / | ? | -6.6% | 8.0%[13.5 µM]
COc1ccc(NC2=CC(c3ccc(OC)c(OC)c3)N(c3ccc(OC)cc3)C2=O)cc1 (stereo not given) | 0.1% | 5.7 | / | ? | ? | 14.1µM*
Cc1nn(-c2ccc3nncn3n2)c(C)c1CCC(=O)Nc1ccc(OC(F)(F)F)cc1 | / | / | / | 2.1%[46 µM] | / | /
O=C(Nc1ccccc1F)c1ccc(COc2ccc(Cl)cc2Cl)o1 | 1.6% | 22.5 | ? | -13.5% | -15.5% | 28.2µM*
CC[C@](N)(CCC(=O)O)C(=O)O | -0.8% | / | -7.8 | / | -3.6% | -7.8%
CC(=O)Nc1ccc(OCC(O)Cn2c3ccccc3c3ccccc32)c(C)c1 (stereo not given) | 1.6% | 37.8 | -3.9 | ? | 25.1µM* | 2.5%
CCCNC(=O)c1ccc(SC)cc1OC | -5.2% | ? | -1.0 | -3.8% | 25.1µM* | ?
COc1ccc(NC(=O)c2ccc3c(=O)n(-c4ccc(OC)cc4OC)c(=S)[nH]c3c2)c(OC)c1 | -4.4% | / | / | -9.2%[9.22 µM] | / | ?
O=C(c1cccnc1)c1cccnc1 | 4.2% | -123.8* | / | ? | -15.3% | -5.7%
COc1ccc(-c2nnc(SCc3ccccc3)n2N)cc1 | -3.4% | -107.9* | -7.2 | 4.8% | -16.3% | 12.7%
CCCCC(=O)N1CCc2cc(OC)c(OC)cc2C1COc1ccc(OC)cc1 (stereo not given) | / | / | / | -5.0%[46 µM] | / | /
Cc1cccn2c(CN[C@@H]3CCCC[C@H]3c3ccccc3)c(C(=O)N3CCOCC3)nc12 | -1.8% | / | / | / | / | -1.7%
CCOC(=O)c1[nH]c2c(c1Cc1ccccc1OC)C(=O)CC(c1ccc(OC)cc1)C2 (stereo not given) | / | / | 10.4 | / | / | /
